Results published in PubChem BioAssay (NCATS).
“And” between values parts separate entries of the source, which are not always exact repeats. Identical values can stand only once. A number with no mark means an inactive call. Records with an inconclusive call do not appear. Entries that show only a call come without a potency. The source made the active and inactive calls. Unless noted, calls come from the whole dose curve; as a rule, active = well fitted curve in the direction sought with a large enough effect; inconclusive = small, poorly fitted or top-dose-only effect, or another doubt; inactive = no such curve, though single readings can be large; an effect the other way counts as inactive or inconclusive.

Key:
[1] = target: Retinoic acid receptor RXR-alpha (Homo sapiens) (UniProt P19793); assay: qHTS assay for small molecule antagonists of retinoid X receptor alpha signaling (AID 588546; active = well fitted inhibition curve with a large enough effect in the signal ratio, with a control signal flat, not every such curve was filed as active; the % refers to the signal ratio;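 note: cells stimulated with 9-cis-retinoic acid as agonist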); settings: HEK293T RXRa-UAS-bla, beta-lactamase ratio, antagonist mode
In short: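 Beta-lactamase reporter inhibition, read as CCF4 fluorescence ratio (ex 405, em 460/530 nm) after 2 h at RT. HEK293T UAS-bla cells, 2500/well, were stimulated with 9-cis-RA at 500 or 100 nM final alongside test compound for 18 h at 37 C.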

[2] = target: Thyroid hormone receptor beta (Homo sapiens) (UniProt P10828); assay: qHTS assay for small molecule antagonists of thyroid hormone receptor beta signaling (AID 588547; active = well fitted inhibition curve with a large enough effect in the signal ratio, with a control signal flat, not every such curve was filed as active; the % refers to the signal ratio;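 note: cells stimulated with 0.4 nM T3 agonist during compound exposure; series mostly up to about 77 µM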); settings: TR-UAS-bla HEK293, beta-lactamase ratio, antagonist mode, 18 h
In short: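 TR-UAS-bla GripTite HEK293 cells in 2% charcoal/dextran FBS medium were preincubated 4 h at 37 C, given compound (0.59 nM to 92 uM) plus 0.4 nM T3 (final) for 18 h, then CCF4 for 2 h at RT; Hill fit gave IC50.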

[3] = target: Luciferin 4-monooxygenase (Photinus pyralis) (UniProt P08659); assay: Biochemical firefly luciferase enzyme assay for NPC (AID 624030);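 note: purified P. pyralis luciferase at 10 nM with luciferin and ATP substrate; series mostly up to about 59 µM; nearly all actives have a fitted effect of over 70% in size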
In short: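 Counter-screen for direct inhibition of the luciferase enzyme by approved-drug library compounds, run at 10 nM enzyme in 50 mM Tris acetate (final). Luminescence was read within 5 min of enzyme-buffer addition and normalized to PTC124 versus DMSO (0%).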

[4] = S16 Schwann cell viability assay (CellTiter-Glo assay) (AID 624031); note: nearly all actives have a fitted effect of over 70% in size; note: potency is the fitted concentration of half-maximal effect
In short: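 Native S16 Schwann cells (rat), serum-containing medium, overnight attachment then 24 h drug exposure at 37 °C/5% CO2. CellTiter-Glo ATP signal; normalized to cell-free and vehicle wells.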

[5] = S16 Schwann cell PMP22 intronic element firefly luciferase assay (AID 624032); note: nearly all actives have a fitted effect of over 30% in size; note: potency is the fitted concentration of half-maximal effect
In short: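 Rat S16 Schwann cells stably carrying a PMP22 intronic element-driven Fluc reporter were seeded overnight, then exposed to compounds for 24 h at 37 °C. Luminescence was normalized to PTC124 (positive control) and DMSO (0% activity).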

[6] = target: Voltage-gated inwardly rectifying potassium channel KCNH2 (Homo sapiens) (UniProt Q12809); assay: qHTS Assay for Small Molecule Inhibitors of the Human hERG Channel Activity (AID 588834);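 note: lower thallium flux fluorescence means stronger hERG block; nearly all actives have a fitted effect of over 50% in size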; note: potency is the fitted concentration of half-maximal effect
In short: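 Blockade is seen as reduced FluxOR thallium-flux fluorescence in U2OS cells expressing hERG from a BacMam construct, in Opti-MEM with 2% FCS. Concentration-response data fitted to the Hill equation for AC50.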

[7] = S16 Schwann cell PMP22 intronic element beta-lactamase assay (AID 624044; calls by dose curve; note: nearly all actives have a fitted effect of over 15% in size; note: potency is the fitted concentration of half-maximal effect)
In short: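 Rat S16 Schwann cells with beta-Lac driven by a PMP22 intronic element, compound-treated 24 h at 37 °C. LiveBLAzer FRET B/G read: 460 nm normalized to potassium clavulanate vs DMSO; 535 nm FRET as viability; concentration-effect curves classified.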

[8] = target: Glutaminase kidney isoform, mitochondrial (Homo sapiens) (UniProt O94925); assay: qHTS for Inhibitors of Glutaminase (GLS): LOPAC Validation (AID 624146); note: nearly all actives have a fitted effect of over 60% in size; note: potency is the fitted concentration of half-maximal effect
In short: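 hKGA; 45 mM KH2PO4 pH 8.2 + 0.02% Tween-20; cpd via pin tool; 1 mM Gln soln; GluOx/HRP/Amplex Red; RT 30 min; fluor. t0 & final.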

[9] = qHTS of Trypanosoma Brucei Inhibitors: LOPAC Validation (AID 624147)
In short: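 In this concentration-response screen, enzyme-free wells defined baseline while DMSO plates tracked drift. Each reaction combined TbPYK, substrate, compound and 130 uM ADP for 45 min at room temperature. Kinase-Glo Plus luminescence gave the signal.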

[10] = target: Glucagon-like peptide 1 receptor (Homo sapiens) (UniProt P43220); assay: qHTS of GLP-1 Receptor Agonists: LOPAC Validation (AID 624148);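 note: higher luminescence signal means agonism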
In short: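 HEK293 cells stably co-expressing a cAMP-responsive luciferase reporter and a hypersensitive GLP-1R were plated 12 h at 37 °C and exposed to compounds for 4-6 hr at 37 °C, 5% CO2. Luminescence was read 12 min after adding detection reagent.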

[11] = qHTS of Nrf2 Activators: LOPAC Validation (AID 624149)
In short: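 ARE reporter activation measured in AREc32 firefly luciferase cells after 24 hr compound exposure; Steady-Glo luminescence.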

[12] = HTS Assay for Allosteric Antagonists of the Human D2 Dopamine Receptor: Hit Validation in HTRF (AID 624455);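 note: stable D1 dopamine receptor cell line scored for blocking the D1 response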
In short: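 Signal from an HTRF read-out in D1-expressing stable cells gave hit activity as inhibition of the D1 response.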

[13] = qHTS assay for small molecule activators of the nuclear factor-kappa B (NF-kB) signaling pathway (AID 651749; active = well fitted activation curve with a large enough effect in the signal ratio; the % refers to the signal ratio; note: series mostly up to about 77 µM); settings: NF-kB-bla ME-180 cells, beta-lactamase FRET ratio, 16 h; hits give high values
In short: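 ME-180 cells stably carrying a beta-lactamase reporter under an NF-kB response element were exposed to compound or DMSO vehicle for 16 hr at 37C, 5% CO2. Pathway activation was read by FRET, since reporter expression disrupts FRET.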

[14] = qHTS assay for small molecule agonists of the antioxidant response element (ARE) signaling pathway (AID 651741; active = well fitted activation curve with a large enough effect in the signal ratio; the % refers to the signal ratio; note: potency is the fitted concentration of half-maximal effect)
In short: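 ARE-bla HepG2 cells (beta-lactamase reporter under ARE control) were plated at 2,000 cells/well, preincubated 5 h at 37 C/5% CO2, then treated with DMSO-dissolved compounds for 16 h at 37 C; LiveBLAzer B/G FRET substrate added, fluorescence read after 2 h at room temperature.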

[15] = qHTS assay for small molecule disruptors of the mitochondrial membrane potential - 1 hr assay (AID 651754; calls by dose curve; note: nearly all actives have a fitted effect of over 35% in size)
In short: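 Steps: seed HepG2 cells and let attach overnight; pin-transfer compound or vehicle; incubate 1 hr at 37C; add Mito-MPS dye for 30 min; read two-channel fluorescence for monomer and aggregate forms.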

Chain of Voltage-gated inwardly rectifying potassium channel KCNH2 (Homo sapiens) (Q12809 whole entry, looked up): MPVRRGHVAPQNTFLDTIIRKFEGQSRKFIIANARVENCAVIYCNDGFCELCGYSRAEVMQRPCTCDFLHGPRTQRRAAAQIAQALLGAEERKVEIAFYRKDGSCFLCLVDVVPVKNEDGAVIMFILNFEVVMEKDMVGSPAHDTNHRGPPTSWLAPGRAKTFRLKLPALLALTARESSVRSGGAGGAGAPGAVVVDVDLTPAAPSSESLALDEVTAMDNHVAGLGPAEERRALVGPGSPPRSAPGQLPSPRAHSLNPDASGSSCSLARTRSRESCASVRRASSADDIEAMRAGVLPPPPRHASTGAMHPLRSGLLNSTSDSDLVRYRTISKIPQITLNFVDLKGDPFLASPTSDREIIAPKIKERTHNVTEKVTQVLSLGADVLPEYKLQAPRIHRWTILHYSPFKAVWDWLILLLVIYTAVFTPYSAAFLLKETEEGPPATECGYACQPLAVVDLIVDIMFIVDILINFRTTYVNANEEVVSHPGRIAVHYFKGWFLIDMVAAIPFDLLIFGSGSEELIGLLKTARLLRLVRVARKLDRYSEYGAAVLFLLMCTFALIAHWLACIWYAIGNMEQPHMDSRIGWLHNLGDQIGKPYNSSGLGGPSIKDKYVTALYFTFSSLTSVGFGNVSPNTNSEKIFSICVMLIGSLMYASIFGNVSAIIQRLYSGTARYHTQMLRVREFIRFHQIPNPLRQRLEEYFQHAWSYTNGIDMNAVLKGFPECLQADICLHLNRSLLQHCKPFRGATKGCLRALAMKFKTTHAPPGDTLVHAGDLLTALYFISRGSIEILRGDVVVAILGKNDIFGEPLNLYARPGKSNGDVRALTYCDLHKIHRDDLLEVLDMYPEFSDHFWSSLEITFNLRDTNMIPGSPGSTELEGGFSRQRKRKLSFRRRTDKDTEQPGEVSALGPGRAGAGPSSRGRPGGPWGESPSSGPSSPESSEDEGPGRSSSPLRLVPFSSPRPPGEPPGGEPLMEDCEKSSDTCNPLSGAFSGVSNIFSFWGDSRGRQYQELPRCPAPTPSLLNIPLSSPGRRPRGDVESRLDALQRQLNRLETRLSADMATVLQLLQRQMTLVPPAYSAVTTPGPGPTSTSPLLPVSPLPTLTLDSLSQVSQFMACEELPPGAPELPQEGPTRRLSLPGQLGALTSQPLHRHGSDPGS
Chain of Glucagon-like peptide 1 receptor (Homo sapiens) (P43220 whole entry, looked up): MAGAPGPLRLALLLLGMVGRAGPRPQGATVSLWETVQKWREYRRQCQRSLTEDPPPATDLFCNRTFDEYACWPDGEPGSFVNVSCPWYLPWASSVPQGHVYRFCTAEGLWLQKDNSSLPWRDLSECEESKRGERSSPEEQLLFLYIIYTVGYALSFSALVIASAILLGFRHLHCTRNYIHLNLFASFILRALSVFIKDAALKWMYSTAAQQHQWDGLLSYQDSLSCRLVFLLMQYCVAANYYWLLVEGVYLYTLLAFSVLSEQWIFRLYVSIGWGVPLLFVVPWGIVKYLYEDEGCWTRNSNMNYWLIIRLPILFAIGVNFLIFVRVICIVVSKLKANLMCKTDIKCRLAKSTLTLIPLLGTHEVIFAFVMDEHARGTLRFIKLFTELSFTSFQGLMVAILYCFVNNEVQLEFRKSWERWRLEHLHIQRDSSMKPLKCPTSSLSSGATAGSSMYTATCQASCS
Chain of Thyroid hormone receptor beta (Homo sapiens) (P10828 whole entry, looked up): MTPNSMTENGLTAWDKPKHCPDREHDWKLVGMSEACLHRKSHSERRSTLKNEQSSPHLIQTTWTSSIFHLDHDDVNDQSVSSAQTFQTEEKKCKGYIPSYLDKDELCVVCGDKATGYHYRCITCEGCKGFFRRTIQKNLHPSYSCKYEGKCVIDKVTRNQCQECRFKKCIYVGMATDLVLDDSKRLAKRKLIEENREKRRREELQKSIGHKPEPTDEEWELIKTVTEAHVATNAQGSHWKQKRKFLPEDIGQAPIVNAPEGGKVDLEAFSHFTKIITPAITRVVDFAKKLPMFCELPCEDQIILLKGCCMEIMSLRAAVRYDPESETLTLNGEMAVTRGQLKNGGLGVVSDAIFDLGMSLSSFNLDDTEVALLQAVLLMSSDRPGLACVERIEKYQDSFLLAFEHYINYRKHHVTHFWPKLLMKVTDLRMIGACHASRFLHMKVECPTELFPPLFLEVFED
Chain of Luciferin 4-monooxygenase (Photinus pyralis) (P08659 whole entry, looked up): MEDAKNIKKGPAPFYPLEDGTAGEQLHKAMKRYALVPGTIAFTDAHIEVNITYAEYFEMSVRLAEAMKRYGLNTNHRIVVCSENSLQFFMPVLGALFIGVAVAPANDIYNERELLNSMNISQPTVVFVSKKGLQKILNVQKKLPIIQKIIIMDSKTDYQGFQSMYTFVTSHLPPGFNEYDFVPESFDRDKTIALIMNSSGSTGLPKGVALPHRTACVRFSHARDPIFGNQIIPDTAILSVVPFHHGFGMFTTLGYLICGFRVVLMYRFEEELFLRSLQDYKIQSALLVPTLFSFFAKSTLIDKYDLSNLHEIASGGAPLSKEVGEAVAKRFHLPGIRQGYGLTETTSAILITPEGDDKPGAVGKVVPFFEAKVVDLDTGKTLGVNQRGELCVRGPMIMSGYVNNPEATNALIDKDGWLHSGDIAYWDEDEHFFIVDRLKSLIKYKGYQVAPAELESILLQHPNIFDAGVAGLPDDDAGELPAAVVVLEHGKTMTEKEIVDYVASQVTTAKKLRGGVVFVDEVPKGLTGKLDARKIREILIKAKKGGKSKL
Chain of Retinoic acid receptor RXR-alpha (Homo sapiens) (P19793 whole entry, looked up): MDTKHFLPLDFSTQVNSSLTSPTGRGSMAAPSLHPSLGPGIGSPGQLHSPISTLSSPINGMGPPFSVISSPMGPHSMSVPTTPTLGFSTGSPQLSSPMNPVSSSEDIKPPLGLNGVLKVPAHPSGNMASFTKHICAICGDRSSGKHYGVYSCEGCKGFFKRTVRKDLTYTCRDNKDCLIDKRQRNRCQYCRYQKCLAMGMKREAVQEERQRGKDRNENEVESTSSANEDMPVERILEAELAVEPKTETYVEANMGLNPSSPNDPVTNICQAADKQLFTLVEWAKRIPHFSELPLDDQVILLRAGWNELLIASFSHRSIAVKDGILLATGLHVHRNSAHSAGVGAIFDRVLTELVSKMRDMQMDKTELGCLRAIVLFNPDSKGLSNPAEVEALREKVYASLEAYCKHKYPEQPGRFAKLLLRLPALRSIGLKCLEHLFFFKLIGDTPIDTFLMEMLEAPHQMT
Chain of Glutaminase kidney isoform, mitochondrial (Homo sapiens) (O94925 whole entry, looked up, canonical isoform): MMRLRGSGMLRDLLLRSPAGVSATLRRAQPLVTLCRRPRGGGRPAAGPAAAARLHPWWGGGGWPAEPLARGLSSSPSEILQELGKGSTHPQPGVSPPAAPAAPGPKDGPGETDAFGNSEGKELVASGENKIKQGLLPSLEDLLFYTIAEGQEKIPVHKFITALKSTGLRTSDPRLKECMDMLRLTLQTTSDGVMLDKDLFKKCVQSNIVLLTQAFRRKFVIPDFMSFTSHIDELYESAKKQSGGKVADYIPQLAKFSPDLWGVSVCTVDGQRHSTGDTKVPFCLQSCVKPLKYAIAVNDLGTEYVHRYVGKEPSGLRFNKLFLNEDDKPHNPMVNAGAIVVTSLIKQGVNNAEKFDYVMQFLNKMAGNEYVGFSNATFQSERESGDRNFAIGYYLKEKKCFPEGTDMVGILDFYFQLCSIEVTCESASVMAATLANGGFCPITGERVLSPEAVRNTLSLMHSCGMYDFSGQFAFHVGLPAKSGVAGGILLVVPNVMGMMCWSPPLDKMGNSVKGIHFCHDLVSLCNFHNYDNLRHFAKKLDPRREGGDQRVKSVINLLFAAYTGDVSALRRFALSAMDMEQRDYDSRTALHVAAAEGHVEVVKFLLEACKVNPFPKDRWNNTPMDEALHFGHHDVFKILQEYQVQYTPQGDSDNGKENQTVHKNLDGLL

Compound | max response [1] | activity change % (negative = inhibition) [2] | Potency [3] | Potency [4] | Potency [5] | Potency [6] | Potency [7] | Potency [8] | outcome [9] | outcome [10] | outcome [11] | Potency [12] | activation [13] | Potency [14] | Potency [15]
NC(=Nc1ccccc1)Nc1ccccc1 | -22.5% and -7.28% | -0.182% | inactive | inactive | inactive | – | – | – | – | – | – | – | – | – | –
CC(=O)[C@@]1(O)CC[C@H]2[C@@H]3CCC4=CC(=O)CC[C@]4(C)[C@H]3CC[C@@]21C | -1.98% | – | inactive | inactive | inactive | inactive | inactive | inactive | inactive | inactive | inactive | inactive | 0.354% | – | –
NC(=O)N1c2ccccc2C=Cc2ccccc21 | 2.96% and -0.41% | 8.17% | inactive | inactive | inactive | inactive | – | inactive | inactive | inactive | inactive | inactive | -0.533% and -3% | inactive | –
CCCCOCCOCCOCc1cc2c(cc1CCC)OCO2 | -27.1% and 3.9% | 4.23% and -22.6% | inactive | inactive | inactive | inactive | inactive | – | – | – | – | – | -2.78% and 0.8% | inactive | inactive
NS(=O)(=O)c1cc2c(cc1Cl)NC(C1CC3C=CC1C3)NS2(=O)=O (centres undefined) | – | – | inactive | inactive | inactive | inactive | inactive | inactive | inactive | inactive | inactive | inactive | – | – | –
CCn1nc(C(=O)O)c(=O)c2cc3c(cc21)OCO3 | – | – | inactive | inactive | inactive | inactive | inactive | inactive | inactive | – | – | inactive | – | – | –
Cc1ccc(S(=O)(=O)NC(=O)NN2CCCCCC2)cc1 | -7.05% | 5.89% | inactive | inactive | inactive | inactive | inactive | 10 µM (active) | inactive | inactive | inactive | inactive | -1.9% | inactive | –
c1cnc(N2CCN(Cc3ccc4c(c3)OCO4)CC2)nc1 | – | – | inactive | inactive | inactive | inactive | inactive | – | inactive | inactive | inactive | inactive | – | – | –
O=c1[nH]c(=O)n([C@H]2C[C@H](O)[C@@H](CO)O2)cc1Br | 7.58% | 7.23% | inactive | inactive | 4.05 µM (active) | inactive | 7.94 µM (active) | inactive | inactive | – | inactive | inactive | 0.708% | inactive | –
CC(=O)[C@]1(O)Cc2c(O)c3c(c(O)c2[C@@H](O[C@H]2C[C@H](N)[C@H](O)[C@H](C)O2)C1)C(=O)c1ccccc1C3=O | – | – | inactive | 32.2 µM (active) | inactive | 10 µM (active) | 0.0999 µM (active) | inactive | inactive | – | – | inactive | – | – | –
CCCN1C[C@H](CSC)C[C@@H]2c3cccc4[nH]cc(c34)C[C@H]21 | – | – | inactive | inactive | inactive | 12.6 µM (active) and 2 µM (active) | inactive | inactive | inactive | inactive | inactive | – | – | – | –
CCCCCN(CCCCC)C(=O)C(CCC(=O)O)NC(=O)c1ccc(Cl)c(Cl)c1 (centres undefined) | – | – | inactive | inactive | inactive | inactive | inactive | inactive | inactive | inactive | inactive | inactive | – | – | –
CC(N=C(NC#N)Nc1ccncc1)C(C)(C)C (centres undefined) | – | – | inactive | inactive | inactive | inactive | inactive | inactive | inactive | inactive | – | inactive | – | – | –
CCN(CC)CCOCCOC(=O)C1(c2ccccc2)CCCC1 | – | – | inactive | inactive | inactive | 12.6 µM (active) | inactive | inactive | inactive | inactive | inactive | inactive | – | – | –
NC(N)=NC(=O)Cc1c(Cl)cccc1Cl | – | – | inactive | inactive | inactive | inactive | inactive | inactive | inactive | – | inactive | inactive | – | – | –
CCOC(=O)c1cnc2c(cnn2CC)c1NN=C(C)C | – | – | inactive | inactive | inactive | inactive | inactive | – | inactive | inactive | inactive | inactive | – | – | –
CCCCNc1ccc(C(=O)OCCN(C)C)cc1 | – | – | inactive | inactive | inactive | inactive | – | inactive | inactive | inactive | inactive | inactive | – | – | –
NC/C=C/C(=O)O | – | – | inactive | inactive | inactive | inactive | – | inactive | inactive | inactive | inactive | inactive | – | – | –
Nc1nc(N)c2nc(-c3ccccc3)c(N)nc2n1 | – | – | inactive | inactive | inactive | inactive | – | inactive | inactive | inactive | inactive | inactive | – | 54.5 µM (active) and 33.5 µM (active) | –
O=C(O)CP(=O)(O)O | – | – | inactive | inactive | inactive | inactive | – | inactive | inactive | inactive | – | inactive | – | – | –
